Bioassay records deposited in PubChem by National Center for Advancing Translational Sciences (NCATS).
This is a sample that favours compounds with a hit; in the whole collection about 8.3% have one here.
BCR signal inh = blocks chronic active B-cell receptor signaling; ABC-DLBCL IkBa-CBG/CBR reporter, luminescence ratio, 4 h; Potency, µM (titrated, usually from 46.1 µM), for inactives: at the highest dose activity change, negative = inhibition, usual class: inhibitors; actives 0.05% (n = 340,000); active = well fitted inhibition curve with a large enough effect in the signal ratio, with a control signal flat, not every such curve was filed as active; inconclusive = small, poorly fitted or top-dose-only effect, or effect the other way, or a change in a side signal; the % refers to the signal ratio;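 also: potency is read from the fitted curve at half-maximal effect; plate controls were basal doxycycline-induced cells for no effect and cells given 10 µM MG132 for full effect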
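Concentration-response series (up to 46 uM) were applied to TMD8 dual-reporter cells for 4 h at 37C with doxycycline. Green/red ratio, after filter-overlap correction, defined %Activity; red signal alone was normalised to basal cells and zero luminescence.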
MCF10A rerep = inducers of DNA re-replication in MCF 10A breast cells; MCF 10A DNA re-replication, Hoechst nuclear intensity, 48 h; Potency, µM (doses to about 46.1 µM), without a hit: at the top dose activity, positive = re-replication, most hits filed as activators; actives 2.9% (n = 350,000); also: potency is read from the fitted curve at half-maximal effect; % of control where 0% means no effect; nearly all actives have a fitted effect of over 50% in size
Giardia kill = kills Giardia lamblia | actives 0.15% (n = 340,000) | AID 540267 | activity change, % at 7.66 µM, hits read low | Giardia lamblia trophozoite viability; in the data active = activity change below about -80%; inconclusive = between about -30% and that limit;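 also: parasites exposed to compound for two days anaerobically before the ATP read; % is scaled to controls: 0 for no effect and ±100 for the full control effect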
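Compounds were tested on trophozoites seeded at 100 cells/well and held 48 hrs at 37 deg C anaerobically. An ATP-based luminescent kit measured the remaining live cells.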
RORgamma inh = inhibitors of mouse ROR gamma transcriptional activity; Potency, µM (top dose mostly 53.6 µM), inactives show at the highest dose activity change, negative = inhibition, most hits filed as inhibitors; Drosophila S2 Gal4-RORgamma UAS-luciferase reporter, 20 h; P51450; AID 2551; actives 5.4% (n = 310,000); also: potency is read from the fitted curve at half-maximal effect; % is scaled to controls: 0 for no effect and ±100 for the full control effect; nearly all actives have a fitted effect of over 60% in size
Target sequence (P51450 whole entry, looked up, the tested form may be a part): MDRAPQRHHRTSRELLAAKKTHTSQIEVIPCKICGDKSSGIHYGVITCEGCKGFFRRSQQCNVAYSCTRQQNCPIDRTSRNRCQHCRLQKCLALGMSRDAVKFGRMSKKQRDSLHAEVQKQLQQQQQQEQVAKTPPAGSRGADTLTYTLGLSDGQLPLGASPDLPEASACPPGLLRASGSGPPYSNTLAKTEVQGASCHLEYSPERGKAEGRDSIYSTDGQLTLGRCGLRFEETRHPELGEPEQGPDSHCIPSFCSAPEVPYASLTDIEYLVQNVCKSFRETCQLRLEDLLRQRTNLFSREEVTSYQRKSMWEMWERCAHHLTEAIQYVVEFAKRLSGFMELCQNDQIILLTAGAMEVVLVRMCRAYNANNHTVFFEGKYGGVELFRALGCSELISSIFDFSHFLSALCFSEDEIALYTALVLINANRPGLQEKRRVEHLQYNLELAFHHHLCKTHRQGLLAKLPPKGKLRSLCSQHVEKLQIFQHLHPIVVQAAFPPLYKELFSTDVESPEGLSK
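Luciferase reporter read in Schneider cells carrying Gal4-RORγ (mouse) and UAS-Photinus luciferase; cells given compound 1 h before 700 uM copper sulfate induction, then incubated 20 h at ambient temperature.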
Gal4-VP16 FLuc = counter-screen for ROR gamma inhibitors: Gal4-VP16 reporter; Drosophila S2 Gal4-VP16 UAS-luciferase, luminescence, 20 h; Potency, µM (series often up to 53.6 µM), inactives show at the highest dose activity, negative = inhibition, actives largely listed as inhibitors; actives 3.5% (n = 310,000);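 also: Gal4-VP16 expression switched on by copper sulfate through the metallothionein promoter; potency is read from the fitted curve at half-maximal effect; % is scaled to controls: 0 for no effect and ±100 for the full control effect; nearly all actives have a fitted effect of over 50% in size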
SW480 rereplic = induces DNA re-replication in SW480 colon adenocarcinoma cells; SW480 DNA re-replication, Hoechst DNA content imaging, 48 h; Potency, µM (series often up to 46.1 µM), for inactives: at the highest dose re-replication activation, most hits filed as activators; actives 1.8% (n = 340,000); AID 624297; also: potency is read from the fitted curve at half-maximal effect; % of control where 0% means no effect; nearly all actives have a fitted effect of over 55% in size
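SW480 cells exposed to compounds for 48 hr at 37 C, 5% CO2, then Hoechst-stained 40 min. Nuclear DNA content imaged by fluorescence scanning (405 nm excitation, 500-530 nm emission); re-replication scored as increased high-intensity nuclei.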
* marks the source's active call; other numbers are inactive results; ? = inconclusive; / = no result given; [ ] = dose if it differs, or a comment. Unless noted, calls follow the shape of the dose curve; as a rule, active = well fitted curve in the direction sought with a large enough effect; inconclusive = small, poorly fitted or top-dose-only effect, or another doubt; inactive = no such curve, though single readings can be large; an effect the other way counts as inactive or inconclusive.

SMILES	BCR signal inh	MCF10A rerep	Giardia kill	RORgamma inh	Gal4-VP16 FLuc	SW480 rereplic
CCCCN(C(=O)CSc1ncn[nH]1)c1c(N)n(Cc2ccccc2)c(=O)[nH]c1=O	-1.2%	14.3%	-9.0	/	/	-5.8%
O=C(CNC(=S)NC(=O)c1ccccc1)c1ccccc1	0.0%	6.2%	-5.9	11.2µM*	?	1.7%
O=c1cc(N=Nc2ccc(Cl)cc2)[nH]c(=O)[nH]1	?	3.66µM*	22.3	2.51µM*	3.98µM*	5.17µM*
Cc1cc(C(=O)N/N=C/c2ccc(OCc3ccccc3)cc2)c(C)o1	?	?	-18.8	?	-16.1%	5.0%
Cc1cccc(/C=N/n2c(C3CCCCC3)n[nH]c2=S)c1	-1.8%	17.3%	-28.2	3.16µM*	7.08µM*	-4.0%
CC(=O)Nc1ccc(C2=CC(=O)C[C@H](c3ccc(Cl)cc3)C2)cc1	?	18.4µM*	-20.4	/	/	?
O=C(NC(=S)N1CCN(c2ccc([N+](=O)[O-])cc2)CC1)c1ccccc1	?	-6.0%	-0.1	0.282µM*	0.562µM*	-9.9%
CNc1oc(-c2ccc(C)cc2)nc1P(=O)(c1ccccc1)c1ccccc1	0.1%	18.4µM*	-12.3	9.6%	0.0%	6.3%
CCN(C(=O)COC(=O)c1nccnc1N)c1cccc2ccccc12	-13.4%	0.8%	-7.6	/	/	-6.3%
Cc1ccc(/C=N/NC(=O)c2ccccn2)s1	?	-0.3%	-1.5	?	22.4µM*	-11.3%
CC(=N\Nc1ccc(Cl)cc1)/C(=N/O)C(=O)Nc1ccccc1	11.8%	3.8%	-7.0	?	-4.6%	-0.1%
COc1cc(C2c3cc4c(cc3OC(NNC(N)=O)C2C)OCO4)cc(OC)c1OC (stereo not drawn)	/	0.731µM*	5.5	/	/	1.3µM*
CC1CCCN(C(=S)NCCc2ccccc2)C1 (stereo not drawn)	1.9%	6.2%	-2.0	?	-0.5%	-3.6%[9.22 µM]
CCOc1ccc(-n2c(C)cc(/C=N/NC(=O)C(N)=O)c2C)cc1	6.1%	7.9%	1.4	22.7%	-9.1%	-5.2%
COc1cccc(/C=N/NC(=S)NCc2ccco2)c1OC	?	0.0%	34.0	3.55µM*	?	-31.6%
COc1ccccc1NC(=O)/C(C#N)=C/c1cccn1C	/	?	-17.5	/	/	-5.8%
COc1ccc(OC)c(C(=O)c2coc3ccc(OC(C)=O)cc23)c1	-9.6%	20.6µM*	-10.8	19.8%	-12.5%	?
CC(C)c1ccccc1NC(=S)NC(=O)C1CCCCC1	5.5%	-0.9%	6.9	/	/	-1.0%
CC(C)CCCCCCc1ccc(O)cc1	/	29.9µM*	/	-1.2%	9.2%	10.4%
COc1cccc(-n2c(-c3ccc4[nH]c(C)c(C)c4c3)n[nH]c2=S)c1	?	17.9%	5.1	?	5.2%	-5.6%
Cc1cccc(C)c1N(CC(=O)NCc1ccco1)C(=O)CNS(=O)(=O)c1ccc(F)cc1	?	2.9%	0.0	?	12.4%	-4.7%
C=CCN1C(=O)N/C(=C/c2ccccc2OCC(=O)Nc2ccc(F)cc2)C1=O	-4.4%	23.1µM*	-21.0	-30.5%	-15.8%	333.2%
O=C(Nc1ccc(Cl)cc1)Nc1cccc(C(=O)O)c1	?	-2.9%	-17.2	3.16µM*	1.41µM*	-6.6%
CCN(CC)S(=O)(=O)c1ccc(Cl)c(NC(=S)NC(=O)C2CCCC2)c1	?	?	14.0	/	/	4.61µM*
Cc1cc(C)c2nc(N3CCCC(C(=O)N4CCN(c5ncccn5)CC4)C3)sc2c1 (stereo not drawn)	6.8%	14.6µM*	7.5	17.8%	5.4%	14.4%
SMILES	BCR signal inh	MCF10A rerep	Giardia kill	RORgamma inh	Gal4-VP16 FLuc	SW480 rereplic
CN(C)c1nc(N)c(C#N)c(C#N)c1C#N	/	-3.2%	7.1	/	/	-1.7%
CN(C)c1ccc(C(=O)OCc2ccccc2)cc1	?	4.4%	7.7	18.7%	3.9%	-33.1%
Cc1ccc(Cc2cnc(NC(=O)C3=NCCN3)s2)cc1	-2.4%	/	/	13.6%	3.4%	/
Cc1cc(C)c2c(c1)/C(=N/Nc1ccc(S(N)(=O)=O)cc1[N+](=O)[O-])CCC2	4.5%	2.31µM*	5.6	-2.9%	17.3%	-7.0%
Fc1ccc(Oc2nnnn2-c2ccccc2)cc1	4.1%	-0.6%	7.8	18.8%	0.4%	-1.1%
CN=c1scc(-c2cccs2)n1/N=C/c1ccccc1O	?	14.6µM*	?	27.3%[10 µM]	-10.5%	10.5%
O=C1CN(C(=O)c2ccccc2F)c2ccccc2N1	7.6%	-11.6%	20.0	1.8%	7.9%	-23.4%
CCOC(=O)c1c(C)n(C)c2cc(OCCN(CC)CC)ccc12	-0.3%	28.3%	-13.9	8.8%	6.4%	-0.3%
Cc1cc(NC(=O)CCCn2ccc([N+](=O)[O-])n2)n(Cc2ccc(F)cc2)n1	0.9%	-0.1%	-3.8	24.3%	-0.5%	-8.8%
CCCCNC(=O)NS(=O)(=O)c1ccc(CO)cc1	/	/	/	-14.1%	-5.5%	/
CNC(=S)NNC(=O)c1sccc1OCc1ccc(Cl)cc1Cl	-0.2%	10.0%	-27.2	?	?	-3.3%
COc1ccc(C(C)C)cc1S(=O)(=O)n1cnc(C)c1	-0.4%	?	16.1	-17.6%	6.1%	20.6µM*
CN(C)c1nc(N(C)C)nc(N2CC(=O)N(c3ccccc3)C2=N)n1	3.3%	0.6%	-2.4	28.7%	4.7%	-2.3%
O=C(NC(=S)N1CCN(c2c(Cl)cccc2[N+](=O)[O-])CC1)c1cccs1	?	?	27.7	0.282µM*	0.159µM*	21.3%
CC(OC(=O)c1nn(C)c(=O)c2ccccc12)C(=O)NC1CCCCC1C (stereo not drawn)	0.7%	0.0%	9.8	/	/	-3.5%
CCOC(=O)c1ccc(Nc2c(-c3cccc(O)c3)nc3nc[nH]n23)cc1	-2.7%	/	/	/	/	/
O=C(COC(=O)Cn1cnc2ccccc21)Nc1ccc2c(c1)C(=O)c1ccccc1C2=O	?	?	-6.4	-0.2%[10 µM]	-4.9%	6.51µM*
Cc1ccc2nc(NC(=S)NC(=O)c3ccco3)sc2c1	?	?	?	0.282µM*	3.55µM*	0.9%
NC(=O)CSc1nc(C23CC4CC(CC(C4)C2)C3)nc2ccccc12	0.4%	?	-3.6	-1.5%	?	2.6%
